An excerpt weighted towards active compounds, which were near 12% of everything screened.
L3MBTL1 inh: qHTS Assay for the Inhibitors of L3MBTL1; AlphaScreen L3MBTL1–H3K9me1 peptide binding; AID 485360, 2010; 230,000 tested, 0.66% active; Potency, µM (titrated, usually from 57.1 µM), inactives show at the highest dose activity, negative = inhibition, most hits filed as inhibitors; note: potency is the fitted concentration of half-maximal effect; % is set by controls: 0 for no effect and ±100 for the full control effect; nearly all actives have a fitted effect of over 60% in size
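Displacement of a biotinylated histone H3(1-15) peptide monomethylated at Lys9 (75 nM) from L3MBTL1 (50 nM) was measured by AlphaScreen after a 30 min room-temperature compound incubation; cefsulodin titration served as intraplate control.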
G9a inh: qHTS Assay for Inhibitors of Histone Lysine Methyltransferase G9a; Histone-lysine N-methyltransferase EHMT2 (Homo sapiens), Q96KQ7; G9a H3K9 monomethylation, AlphaScreen, 2 h; Potency, µM (doses to about 102 µM), inactives show top-dose activity, negative = inhibition, hits mostly inhibitors; 350,000 tested, 8.8% active; note: potency is the fitted concentration of half-maximal effect; % is set by controls: 0 for no effect and ±100 for the full control effect; nearly all actives have a fitted effect of over 75% in size
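G9a (20 nM) was preincubated 15 min with compound, then reacted 2 h at room temperature with 500 nM biotin-H3K9 peptide and 20 µM SAM. Monomethyl-H3K9 detected by AlphaScreen using anti-H3K9me1 antibody.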
JMJD2A Tudor inh: qHTS Assay for Inhibitors of JMJD2A-Tudor Domain. Lysine-specific demethylase 4A (Homo sapiens), O75164. AlphaScreen JMJD2A-Tudor / H3K4me3 peptide binding. Potency, µM (titrated, usually from 114 µM), for inactives: at the top dose activity change, negative = inhibition, usual class: inhibitors. 390,000 tested, 4.4% active; note: potency is the fitted concentration of half-maximal effect; % is set by controls: 0 for no effect and ±100 for the full control effect; nearly all actives have a fitted effect of over 50% in size
HP1b binding inh: HTS for Inhibitors of HP1-beta Chromodomain Interactions with Methylated Histone Tails; 390,000 tested, 0.56% active; AlphaScreen HP1-beta / biotin-H3K9me3 peptide binding; Potency, µM (doses to about 114 µM), without a hit: at the top dose activity change, negative = inhibition, hits mostly inhibitors; note: potency is the fitted concentration of half-maximal effect; nearly all actives have a fitted effect of over 70% in size
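AlphaScreen: HP1-beta (50 nM) preformed 30 min with biotin-H3(1-18)K9me3 peptide (50 nM) in PBS pH 7.4, 0.01% Tween-20. Compound added for 30 min at RT, then streptavidin donor/nickel chelate acceptor beads (10 ug/mL) for 30 min.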
Sfp PPTase inh: qHTS Assay for Inhibitors of Bacillus subtilis Sfp phosphopantetheinyl transferase (PPTase). Biochemical Sfp PPTase activity, qHTS. Potency, µM, for inactives: largest response in the series, negative = inhibition, usual class: inhibitors. 310,000 tested, 3.5% active. AID 1490, 2009;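 note: the enzyme is Sfp with the accession as filed and its product quenches rhodamine fluorescence; potency is the fitted concentration of half-maximal effect; 0% = enzyme reaction without inhibitor and -100% = no enzyme wells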
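With Hepes-Na pH 7.6 buffer containing 10 mM MgCl2, Sfp (15 nM) modified BHQ-2-YbbR (12.5 uM) using rhodamine-CoA (5 uM). Two reads 30 minutes apart at 525/598 nm yielded each well's rate.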
BAZ2B inh: qHTS Assay for Inhibitors of BAZ2B | Bromodomain adjacent to zinc finger domain protein 2B (Homo sapiens), Q9UIF8 | AlphaScreen BAZ2B-H3K14Ac peptide displacement | Potency, µM (doses to about 114 µM), for the others: top-dose activity change, negative = inhibition, actives largely listed as inhibitors | 360,000 tested, 4.4% active | AID 504333, 2011; note: potency is the fitted concentration of half-maximal effect; % is set by controls: 0 for no effect and ±100 for the full control effect; nearly all actives have a fitted effect of over 60% in size
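AlphaScreen luminescence quantifies BAZ2B engagement of H3K14Ac peptide; the protein and biotinylated peptide are both at 50 nM final, buffer PBS pH 7.4 with 0.01% Tween-20, all steps at room temperature.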
12-hLO cuvette: Cuvette-Based Assay for Inhibitors of 12-hLO (12-human lipoxygenase): 8HQ Series - Round 1. shares compounds with BAZ2B inh. purified 12-hLO, cuvette UV 234 nm product formation. Potency, µM, most hits filed as inhibitors. 35 tested, 60% active. AID 2163, 2009;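 active = compounds that slowed 12-hLO product formation enough to yield a measured IC50 potency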
Target sequence (P18054 whole entry, looked up): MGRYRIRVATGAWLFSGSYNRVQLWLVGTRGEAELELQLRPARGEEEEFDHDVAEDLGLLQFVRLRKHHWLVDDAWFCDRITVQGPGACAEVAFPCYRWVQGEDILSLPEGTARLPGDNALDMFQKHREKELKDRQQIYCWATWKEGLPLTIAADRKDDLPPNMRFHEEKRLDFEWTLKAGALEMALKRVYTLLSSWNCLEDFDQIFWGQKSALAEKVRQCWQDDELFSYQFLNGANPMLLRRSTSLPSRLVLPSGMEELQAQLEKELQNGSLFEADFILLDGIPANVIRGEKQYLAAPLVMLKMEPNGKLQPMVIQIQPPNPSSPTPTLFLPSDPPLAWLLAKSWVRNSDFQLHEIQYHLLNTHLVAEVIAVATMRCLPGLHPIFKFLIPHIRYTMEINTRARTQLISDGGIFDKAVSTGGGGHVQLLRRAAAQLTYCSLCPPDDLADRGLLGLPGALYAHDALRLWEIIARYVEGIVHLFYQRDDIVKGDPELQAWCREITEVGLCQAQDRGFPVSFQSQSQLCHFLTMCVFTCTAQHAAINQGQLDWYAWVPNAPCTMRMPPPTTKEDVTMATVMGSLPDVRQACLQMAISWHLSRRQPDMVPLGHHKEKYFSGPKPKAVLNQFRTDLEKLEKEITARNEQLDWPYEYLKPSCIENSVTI
JMJD2E inh-1: Inhibitors of Human Jumonji Domain Containing 2E (JMJD2E): 8HQs - Round 1 | shares compounds with BAZ2B inh | Potency, µM (doses to about 57 µM), inactives show top-dose activity, negative = inhibition, most hits filed as inhibitors | 130 tested, 89% active | AID 493212, 2011 | JMJD2E demethylase, FDH-coupled NADH fluorescence
JMJD2E inh-2: Confirmation qHTS Assay for Inhibitors of Human Jumonji Domain Containing 2E (JMJD2E) | shares compounds with JMJD2A Tudor inh | Recombinant JMJD2E, FDH-coupled NADH fluorescence (FDH is formaldehyde dehydrogenase) | Potency, µM (top dose mostly 56.8 µM), inactives show top-dose activity change, negative = inhibition, hits mostly inhibitors | 140 tested, 93% active
FDH inh: Counterscreen for JMJD2E Inhibitors: qHTS Assay for Inhibitors of Formaldehyde Dehydrogenase (FDH); FDH enzyme assay, NADH fluorescence kinetic; shares compounds with JMJD2A Tudor inh; Potency, µM (series often up to 56.7 µM), without a hit: top-dose activity, negative = inhibition, actives largely listed as inhibitors; 140 tested, 10% active
JMJD2E MS inh: MALDI-TOF-MS Assay for Inhibitors of Human Jumonji Domain Containing 2E (JMJD2E); shares compounds with JMJD2A Tudor inh; recombinant JMJD2E demethylation, MALDI-TOF-MS; Potency, µM, hits mostly inhibitors; 45 tested, 90% active; AID 2688, 2010;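 active = compounds whose IC50 for blocking JMJD2E demethylation is below 100 µM; inconclusive = dose dependent effect but IC50 above 100 µM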
Numbers without * were called inactive; i = inactive; ? = inconclusive; · = no result given; [ ] = dose if it differs, or a comment. Unless noted, calls come from the whole dose curve; as a rule, active = well fitted curve in the direction sought with a large enough effect; inconclusive = small, poorly fitted or top-dose-only effect, or another doubt; inactive = no such curve, though single readings can be large; an effect the other way counts as inactive or inconclusive.

SMILES	L3MBTL1 inh	G9a inh	JMJD2A Tudor inh	HP1b binding inh	Sfp PPTase inh	BAZ2B inh	JMJD2E inh-1	JMJD2E inh-2	FDH inh	JMJD2E MS inh	others
CCC(=O)NC(c1ccc(C)cc1)c1cc(Cl)c2cccnc2c1O (stereo not given)	40%	·	-8%	35%	·	·	7%	7%	-9%	·	12-hLO cuvette=i
Oc1cc(NCc2ccc(F)cc2)cc2cccnc12	6%	0%[12.7 µM]	-28%	40%	·	?	36µM*	?	-36%	75*
CC1CCCN(C(=O)CCNS(=O)(=O)c2ccc3c(c2)oc(=O)n3C)C1 (stereo not given)	·	32%	-16%	25%	12%	-1%	·	·	·	·
c1ccc(CNCc2nnc(-c3cc4ccccc4[nH]3)s2)cc1	·	·	-18%	·	·	·	·	·	·	·
Oc1cc(Nc2ccc(N3CCCCC3)cc2)cc2cccnc12	?	2%[12.7 µM]	·	·	·	35µM*	28µM*	28µM*	-18%	34*
C#CCOCCOCCOCCNc1nc(N2CCN(C(=O)[C@H](CCCCN)n3cc([C@@H](N)[C@H](C)CC)nn3)CC2)nc(N2CCN(C(=O)[C@H](CCC(=O)O)n3cc([C@@H](N)CCCCN)nn3)CC2)n1	3%	·	?	65%	·	·	·	·	·	·
Oc1ccc(Nc2ccccc2F)c2cccnc12	·	·	22µM*	·	·	·	7.1µM*	7.1µM*	-18%	22*
O=C1CCCCCN1CP(=O)(O)CCc1ccccc1	-3%	7%[59 µM]	-10%	12%	10%	-6%	·	·	·	·
O=C(Nc1ccc(O)c2ncccc12)c1ccccc1F	·	·	28µM*	·	·	·	7.1µM*	7.1µM*	-18%	25*
Cc1ccc(OCC(=O)Nc2ccc(N3CCN(S(C)(=O)=O)CC3)cc2)cc1	13%	·	-3%	10%	7%	-4%	·	·	·	·
COc1ccc(S(=O)(=O)NCC(c2ccc(F)cc2)N2CCOCC2)cc1Br (stereo not given)	-1%	?	-16%	36%	·	6%	·	·	·	·
C#CCOCCOCCOCCNc1nc(N2CCN(C(=O)CCCCCCCCCCNC(=O)[C@@H](CCSC)n3cc(CCO)nn3)CC2)nc(N2CCN(C(=O)CCCCCCCCCCNC(=O)[C@H](CCSC)n3cc(CCO)nn3)CC2)n1	-1%	28%[2.33 µM]	-13%	45%	·	8%	·	·	·	·
COCCCNC(=O)c1ccc(NC(=O)N2CCCCc3ccccc32)cc1	·	5%[59 µM]	-16%	18%	·	5%	·	·	·	·
S=c1[nH]nc(-c2ccncc2)n1/N=C/c1cn(-c2ccccc2)nc1-c1ccc(Cl)cc1	·	-12%	-35%	12%	15%	-4%	·	·	·	·
CCC(=O)NC(c1cccc(C)c1)c1cc(Cl)c2cccnc2c1O (stereo not given)	·	·	-14%	·	·	·	35µM*	35µM*	0%	·	12-hLO cuvette=i
Oc1cccc2cc(CNc3ccccc3F)cnc12	·	·	·	·	·	·	?	3.2µM*	-18%	·
Oc1ccc(CNc2ccccc2C(F)(F)F)c2cccnc12	·	·	56µM*	·	·	·	4µM*	13µM*	-18%	11*
CN(C)CCCNc1cc(O)c2ncccc2c1	?	?	35µM*	-1%	·	8.9µM*	28µM*	28µM*	-18%	?
CCC(=O)NC(c1ccc(Br)o1)c1cc(Cl)c2cccnc2c1O (stereo not given)	·	·	-18%	·	·	·	10µM*	10µM*	-27%	·	12-hLO cuvette=i
Oc1ccc(-c2nn[nH]n2)c2cccnc12	·	·	14µM*	·	·	·	2.9µM*	2.6µM*	-18%	26*
Oc1ccc(NCc2ccccc2F)c2cccnc12	·	·	50µM*	·	·	·	?	2.6µM*	-18%	19*
Oc1c(CN2CCCCC2)cc(COCc2ccccc2)c2cccnc12	13µM*	?	20µM*	19%	-16%	6.3µM*	4µM*	4µM*	-27%	·
O=C(Cc1ccccc1)NC(C(=O)O)C(O)c1ccc([N+](=O)[O-])cc1 (stereo not given)	·	-29%	1%	53%	20%	3%	·	·	·	·
CCOC(=O)c1nnsc1-c1ccc(-c2snnc2C(=O)OCC)cc1	7%	7%	-2%	43%	4%	1%	·	·	·	·
Oc1ccc(CNc2ccccc2Cl)c2cccnc12	·	·	56µM*	·	·	·	2.5µM*	2.5µM*	-9%	27*
SMILES	L3MBTL1 inh	G9a inh	JMJD2A Tudor inh	HP1b binding inh	Sfp PPTase inh	BAZ2B inh	JMJD2E inh-1	JMJD2E inh-2	FDH inh	JMJD2E MS inh	others
S=c1[nH]nc(CNc2ccc(Cl)cc2)n1Cc1ccccc1	-16%	?	-2%	20%	7%	-34%	·	·	·	·
COc1ccc(N2CCN(C(c3cccs3)c3nnnn3C3CCCC3)CC2)cc1 (stereo not given)	·	?	?	-27%	12%	?	·	·	·	·
Oc1ccc(-c2ccccc2F)c2cccnc12	·	·	79µM*	·	·	·	?	9.1µM*	-27%	34*
CCS(=O)(=O)Nc1cccc(C2=NN(S(=O)(=O)c3ccccc3)C(c3ccco3)C2)c1 (stereo not given)	·	?	?	-22%	?	-30%	·	·	·	·
CCC(=O)NC(c1cccs1)c1ccc2cccnc2c1O (stereo not given)	18µM*	·	79µM*	35%	?	25µM*	10µM*	10µM*	-27%	·	12-hLO cuvette=3.4µM*
Oc1ccc(CNc2ccccc2F)c2cccnc12	8.9µM*	1µM*	79µM*	1.4µM*	1%	14µM*	5.8µM*	1.4µM*	-18%	·
O=S(=O)(Nc1ccc(O)c2ncccc12)c1ccccc1F	·	·	25µM*	·	·	·	6.5µM*	6.5µM*	-18%	4.4*

Source: PubChem BioAssay
